Measured values taken from PubChem BioAssay (NCATS).
Results filed as inconclusive are left out. Calls of active or inactive are those of the source. Calls come from the whole dose curve; as a rule, active = well fitted curve in the direction sought with a large enough effect; inconclusive = small, poorly fitted or top-dose-only effect, or another doubt; inactive = no such curve, though single readings can be large; an effect the other way counts as inactive or inconclusive.

Legend:
[1] = Quantitative High-Throughput drug screen in 47 multiple myeloma cell lines against the NCATS MIPE library collection: ARP1_JJKsccF8 cell viability assay (AID 1918928; note: nearly all actives have a fitted effect of over 40% in size); settings: ARP1 myeloma cells viability, CellTiter-Glo ATP, 48 h; series mostly up to 45.8 µM
Outline: (§1)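 CellTiter-Glo luminescence after 48 h exposure gives viability, scaled between DMSO-only (100%) and media-only (0%) controls. Library compounds are pinned onto 500 myeloma cells per well, incubated at 37C with 5% CO2.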

[2] = Quantitative High-Throughput drug screen in 47 multiple myeloma cell lines against the NCATS MIPE library collection: ARD_JJKsccE7 cell viability assay (AID 1918929); settings: ARD myeloma cell line viability, CellTiter-Glo, 48 h; series mostly up to 45.8 µM
Outline: (§2)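 Primary qHTS used for cherry-picking: cells at 500/well, library compounds for 48 h (37C, 5% CO2), luminescent ATP assay.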

[3] = Quantitative High-Throughput drug screen in 47 multiple myeloma cell lines against the NCATS MIPE library collection: KMM1_JCRB cell viability assay (AID 1918960); settings: KMM1 myeloma viability, CellTiter-Glo ATP luminescence, 48 h; series mostly up to 45.8 µM; note: nearly all actives have a fitted effect of over 30% in size
Outline: as §1

[4] = Quantitative High-Throughput drug screen in 47 multiple myeloma cell lines against the NCATS MIPE library collection: KHM11_PLB cell viability assay (AID 1918962); settings: KHM11 myeloma cell viability, CellTiter-Glo ATP luminescence, 48 h; series mostly up to 45.8 µM; note: nearly all actives have a fitted effect of over 35% in size
Outline: (§3)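 Steps: seed 500 cells per well; pin-transfer MIPE 4.0 library; incubate 48 h at 37C, 5% CO2, humidified; add CellTiter-Glo, 5 min room temperature; read luminescence.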

[5] = Quantitative High-Throughput drug screen in 47 multiple myeloma cell lines against the NCATS MIPE library collection: Karpas620_DSMZ cell viability assay (AID 1918959); settings: Karpas620 myeloma viability, CellTiter-Glo ATP luminescence, 48 h; series mostly up to 45.8 µM; note: nearly all actives have a fitted effect of over 30% in size
Outline: as §3

[6] = Quantitative High-Throughput drug screen in 47 multiple myeloma cell lines against the NCATS MIPE library collection: Karpas417_ECACC cell viability assay (AID 1918961); settings: Karpas417 myeloma viability, CellTiter-Glo ATP luminescence, 48 h; viability (% of DMSO): at 45.8 µM (top of the series)
Outline: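 CellTiter-Glo luminescence (ATP) after 48 h compound exposure, 37C/5% CO2; 500 cells/well; MIPE 4.0 approved/investigational drugs pinned in; DMSO = 100%, media only = 0% viability.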

[7] = Quantitative High-Throughput drug screen in 47 multiple myeloma cell lines against the NCATS MIPE library collection: JIM3_ECACC cell viability assay (AID 1918963; note: nearly all actives have a fitted effect of over 35% in size); settings: JIM3 myeloma viability, CellTiter-Glo ATP, 48 h; series mostly up to 45.8 µM
Outline: as §3

[8] = Quantitative High-Throughput drug screen in 47 multiple myeloma cell lines against the NCATS MIPE library collection: JIM1_ECACC cell viability assay (AID 1918964); settings: JIM1 myeloma viability, CellTiter-Glo ATP luminescence, 48 h; series mostly up to 45.8 µM
Outline: as §2

[9] = Quantitative High-Throughput drug screen in 47 multiple myeloma cell lines against the NCATS MIPE library collection: AMO1_DSMZ cell viability assay (AID 1918927; note: nearly all actives have a fitted effect of over 30% in size); settings: AMO1 myeloma cells viability, CellTiter-Glo ATP luminescence, 48 h; series mostly up to 45.8 µM
Outline: as §2
Potency is the fitted concentration of half-maximal effect.

## O=C1NC(=O)C(c2cnc3ccccn23)=C1c1cn2c3c(cccc13)CN(C(=O)N1CCOCC1)CC2
[1]
  Potency: 0.0066 µM (active)
[2]
  Potency: 0.0042 µM (active)
[3]
  Potency: 13.2 µM (active)
[4]
  Potency: 0.001 µM (active)

## O=C(CCCN1CCN(c2ccc(F)cc2)CC1)NC1c2ccccc2CSc2ccccc21 (stereo not drawn)
[1]
  Potency: 3.72 µM (active)
[2]
  Potency: 3.32 µM (active)
[5]
  Potency: 6.62 µM (active)
[3]
  Potency: 4.69 µM (active)
[6]
  Potency: 8.33 µM (active)
[4]
  Potency: 4.18 µM (active)

## C[C@H]1[C@H](O)O[C@@H]2O[C@@]3(C)CC[C@@H]4[C@H](C)CC[C@@H]1[C@@]24OO3
[1]
  Potency: 1.66 µM (active)
[2]
  Potency: 4.18 µM (active)
[5]
  Potency: 5.26 µM (active)

## Cn1c(=O)c(-c2c(Cl)cccc2Cl)cc2cnc(Nc3cccc(C(=O)O)c3)nc21
[2]
  Potency: 0.469 µM (active)
[5]
  Potency: 1.48 µM (active)
[3]
  Potency: 0.209 µM (active)
[6]
  Potency: 0.059 µM (active)
[7]
  Potency: inactive
[8]
  Potency: 0.0264 µM (active)

## COc1ccc2nc3cc(Cl)ccc3c(Nc3cc(CN4CCCC4)c(O)c(CN4CCCC4)c3)c2n1
[1]
  Potency: 29.6 µM (active)
[4]
  Potency: 20.9 µM (active)

## COc1nccc(-c2c(-c3ccc(F)cc3)ncn2C2CCC(O)CC2)n1 (stereo not drawn)
[2]
  Potency: 0.0083 µM (active)
[5]
  Potency: inactive
[3]
  Potency: inactive
[7]
  Potency: inactive

## COC(=O)[C@H](c1ccccc1Cl)N1CCc2sccc2C1
[9]
  Potency: 26.4 µM (active)
[7]
  Potency: inactive

## CCC(=C(CC)c1ccc(O)cc1)c1ccc(O)cc1
[1]
  Potency: 18.7 µM (active)
[5]
  Potency: 16.6 µM (active)
[3]
  Potency: 18.7 µM (active)
[4]
  Potency: inactive
[7]
  Potency: inactive
[8]
  Potency: 16.6 µM (active)

## O=C1C(c2c(O)[nH]c3ccccc23)=Nc2ccccc21
[1]
  Potency: 6.62 µM (active)
[4]
  Potency: inactive
[7]
  Potency: inactive

## Cc1ccc2c(c1)C(=O)[C@]1(O)CCN(c3ccccc3)C1=N2
[2]
  Potency: inactive
[5]
  Potency: inactive
[3]
  Potency: inactive
[4]
  Potency: inactive
[8]
  Potency: inactive

## N#CC(=C1Nc2ccccc2S1)c1ccnc(OCc2ccc(CN3CCOCC3)cc2)n1
[1]
  Potency: 23.5 µM (active)
[2]
  Potency: 0.105 µM (active)
[5]
  Potency: 0.0264 µM (active)
[3]
  Potency: 0.0743 µM (active)
[7]
  Potency: 5.26 µM (active)

## O=C(NC[C@H](O)CO)c1ccncc1Nc1ccc(I)cc1F
[1]
  Potency: 2.96 µM (active)
[5]
  Potency: 0.0296 µM (active)
[3]
  Potency: 6.62 µM (active)
[7]
  Potency: 14.8 µM (active)
[8]
  Potency: 2.35 µM (active)

## CN(C)CCN(Cc1ccc(Cl)cc1)c1ccccn1
[1]
  Potency: inactive
[2]
  Potency: inactive
[5]
  Potency: inactive
[3]
  Potency: inactive
[7]
  Potency: inactive

## Cc1ccc(C(=O)N(CCCN)[C@@H](c2nc3cc(Cl)ccc3c(=O)n2Cc2ccccc2)C(C)C)cc1
[1]
  Potency: inactive
[6]
  Potency: inactive
[4]
  Potency: 10.5 µM (active)
[7]
  Potency: inactive
[8]
  Potency: inactive

## C[C@H]1COC2=C1C(=O)C(=O)c1c2ccc2c1CCCC2(C)C
[1]
  Potency: 16.6 µM (active)
[3]
  Potency: inactive
[7]
  Potency: 23.5 µM (active)

## Cc1cc(C(C)Nc2ccccc2)c2nc(N3CCOCC3)cc(=O)n2c1 (stereo not drawn)
[9]
  Potency: 18.7 µM (active)
[4]
  Potency: 1.48 µM (active)
[7]
  Potency: 14.8 µM (active)

## CNC(=O)c1ccc2c(C(=Nc3cccc(CN(C)C)c3)c3ccccc3)c(O)[nH]c2c1
[1]
  Potency: inactive
[4]
  Potency: 1.32 µM (active)

## COc1cc2c(cc1OC)CC(=O)N(CCCN(C)C[C@H]1Cc3cc(OC)c(OC)cc31)CC2
[1]
  Potency: inactive
[2]
  Potency: 16.6 µM (active)
[7]
  Potency: inactive

## Nc1[nH]nc2nnc(-c3c(-c4ccccc4)nn4ccccc34)cc12
[2]
  Potency: 2.96 µM (active)
[5]
  Potency: 16.6 µM (active)
[3]
  Potency: 4.69 µM (active)
[4]
  Potency: 10.5 µM (active)
[7]
  Potency: 9.35 µM (active)
[8]
  Potency: 3.32 µM (active)

## O=C(c1ccc(C=Cc2n[nH]c3ccccc23)cc1)N1CCNCC1
[1]
  Potency: 13.2 µM (active)
[2]
  Potency: 1.32 µM (active)
[3]
  Potency: 5.26 µM (active)
[4]
  Potency: 0.833 µM (active)
[7]
  Potency: 2.64 µM (active)
[8]
  Potency: 3.72 µM (active)

## CCOc1ccccc1N=Nc1c(C)[nH]n(-c2nc(-c3ccccc3)cs2)c1=O
[1]
  Potency: inactive
[3]
  Potency: inactive
[4]
  Potency: inactive
[7]
  Potency: inactive
[8]
  Potency: 1.66 µM (active)

## CCOC(=O)[C@@H](N)CCC(=O)N[C@@H](CSCc1ccccc1)C(=O)N[C@@H](C(=O)OCC)c1ccccc1
[1]
  Potency: inactive
[5]
  Potency: 14.8 µM (active)

## CN1CCC(COc2cnc(-c3cccc(Cn4nc(-c5cccc(C#N)c5)ccc4=O)c3)nc2)CC1
[1]
  Potency: 20.9 µM (active)
[2]
  Potency: inactive
[5]
  Potency: inactive
[3]
  Potency: inactive
[4]
  Potency: 8.33 µM (active)
[7]
  Potency: 0.372 µM (active)
[8]
  Potency: inactive
